Measured values from PubChem BioAssay AID1159580 (chemical genetic matrix, 2015).
Hit rate of the full screen: of about 5,500 compounds, about 2,000 (36%) were called active. Another 18% or so got no clear call; they are omitted. Some of the results follow. A number with no mark means an inactive call. Cut-off read from the data, not from the text of the source: active = normalized growth mostly below about 0.91 (no sharp cut-off); inconclusive = no clear call, values can overlap the other calls; inactive = mostly above about 0.92.

Test: chemical genetic growth profiling, strain panel (AID 1159580);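 note: tested at 20 µM; growth read once vehicle control cultures reached saturation at 30 °C; 1 = growth at the plate median or of vehicle wells; lower values mean less growth of the strain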
Details: S. cerevisiae deletion strains, growth OD
[1] = locus YAL013W, strain DEP1, hits give low values
[2] = locus YBR229C, strain ROT2, hits give low values
[3] = locus YCL061C, strain MRC1, hits give low values
[4] = locus YDL101C, strain DUN1, hits give low values
[5] = locus YDL134C, strain PPH21, hits give low values
[6] = locus YDR150W, strain NUM1, hits give low values
[7] = locus YEL061C, strain CIN8, hits give low values
[8] = locus YGR078C, strain PAC10, hits give low values
[9] = locus YHR030C, strain SLT2, hits give low values
[10] = locus YHR087W, strain rtc3, hits give low values
[11] = locus YJL187C, strain SWE1, hits give low values
[12] = locus YJR043C, strain POL32, hits give low values
[13] = locus YJR075W, strain HOC1, hits give low values
[14] = locus YLR039C, strain RIC1, hits give low values
[15] = locus YLR058C, strain SHM2 (second series), hits give low values
[16] = locus YLR085C, strain ARP6, hits give low values
[17] = locus YLR262C, strain YPT6, hits give low values
[18] = locus YML094W, strain GIM5, hits give low values
[19] = locus YMR219W, strain ESC1, hits give low values
[20] = locus YMR263W, strain SAP30, hits give low values
[21] = locus YMR307W, strain GAS1, hits give low values
[22] = locus YNL153C, strain GIM3, hits give low values
[23] = locus YNL298W, strain CLA4 (second series), hits give low values
[24] = locus YNL322C, strain KRE1, hits give low values
[25] = locus YNR030W, strain Alg12, hits give low values
[26] = locus YOL006C, strain TOP1, hits give low values
[27] = locus YPL055C, strain LGE1, hits give low values
[28] = locus YPL241C, strain CIN2, hits give low values
[29] = locus YPR135W, strain CTF4, hits give low values
[30] = locus YKL190W, strain CNB1, hits give low values

CCOC(=O)/C(C#N)=C/Nc1ccc2c(c1)OCO2
normalized growth [1]: 0.992
normalized growth [2]: 0.985
normalized growth [3]: 1.01
normalized growth [4]: 1.07
normalized growth [5]: 0.963
normalized growth [6]: 1
normalized growth [7]: 0.989
normalized growth [8]: 0.98
normalized growth [9]: 0.4 (active)
normalized growth [10]: 0.986
normalized growth [11]: 0.982
normalized growth [12]: 0.989
normalized growth [13]: 0.889 (active)
normalized growth [14]: 0.795
normalized growth [15]: 0.971
normalized growth [16]: 0.772 (active)
normalized growth [17]: 0.816 (active)
normalized growth [18]: 1.03
normalized growth [19]: 0.981
normalized growth [20]: 0.96
normalized growth [21]: 0.884
normalized growth [22]: 1.02
normalized growth [23]: 0.905
normalized growth [24]: 0.97
normalized growth [25]: 0.946
normalized growth [26]: 0.804
normalized growth [27]: 0.976
normalized growth [28]: 0.966
normalized growth [29]: 0.786

Cc1ccc(Cl)cc1NC(=S)N(CCC#N)/N=C\c1ccc2c(c1)OCO2
normalized growth [1]: 0.997
normalized growth [2]: 1
normalized growth [4]: 1
normalized growth [6]: 1.02
normalized growth [7]: 1
normalized growth [8]: 0.991
normalized growth [9]: 0.953
normalized growth [10]: 0.995
normalized growth [11]: 0.995
normalized growth [12]: 1
normalized growth [13]: 1.02
normalized growth [30]: 0.98
normalized growth [14]: 0.936
normalized growth [15]: 1.01
normalized growth [16]: 0.925
normalized growth [17]: 0.973
normalized growth [18]: 0.975
normalized growth [19]: 1
normalized growth [20]: 1.03
normalized growth [21]: 0.853
normalized growth [22]: 1.02
normalized growth [23]: 0.981
normalized growth [24]: 0.989
normalized growth [25]: 0.974
normalized growth [26]: 0.998
normalized growth [27]: 1.04
normalized growth [28]: 0.985
normalized growth [29]: 1.1

Cc1ccc(S(=O)(=O)N2CCC(N)=N2)cc1
normalized growth [1]: 1.03
normalized growth [2]: 0.954
normalized growth [3]: 1.03
normalized growth [4]: 1.05
normalized growth [5]: 0.984
normalized growth [6]: 1.02
normalized growth [7]: 0.997
normalized growth [8]: 1.02
normalized growth [9]: 1.1
normalized growth [10]: 1.01
normalized growth [11]: 0.999
normalized growth [12]: 1.05
normalized growth [13]: 1.02
normalized growth [30]: 1
normalized growth [14]: 1
normalized growth [15]: 0.992
normalized growth [16]: 1.02
normalized growth [17]: 0.99
normalized growth [18]: 1
normalized growth [19]: 0.995
normalized growth [20]: 1.02
normalized growth [21]: 0.997
normalized growth (locus YNL128W, strain TEP1, hits give low values): 1.01
normalized growth [22]: 1.02
normalized growth [23]: 1.04
normalized growth [24]: 1
normalized growth [25]: 0.992
normalized growth [27]: 1
normalized growth [28]: 1
normalized growth [29]: 1.08

CC(C)(C)NCC(O)COc1cccc2c1CCCC2=O (configuration not stated)
normalized growth (locus YAL021C, strain ccr4, hits give low values): 0.97
normalized growth (locus YAL026C, strain drs2, hits give low values): 0.976
normalized growth (locus YAL030W, strain snc1, hits give low values): 0.985
normalized growth (locus YBL061C, strain skt5, hits give low values): 0.981
normalized growth (locus YBR009C, strain hhf1, hits give low values): 1
normalized growth (locus YBR023C, strain chs3, hits give low values): 0.983
normalized growth (locus YBR171W, strain sec66, hits give low values): 0.934
normalized growth (locus YBR231C, strain swc5, hits give low values): 0.98
normalized growth (locus YBR279W, strain paf1, hits give low values): 0.979
normalized growth (locus YCL011C, strain gbp2, hits give low values): 0.992
normalized growth (locus YCL016C, strain dcc1, hits give low values): 1.02
normalized growth [3]: 0.957
normalized growth (locus YCL069W, strain vba3, hits give low values): 0.952
normalized growth (locus YCR088W, strain abp1, hits give low values): 0.981
normalized growth (locus YDL005C, strain med2, hits give low values): 0.987
normalized growth (locus YDL040C, strain nat1, hits give low values): 0.978
normalized growth (locus YDR001C, strain nth1, hits give low values): 0.976
normalized growth (locus YDR069C, strain doa4, hits give low values): 0.987
normalized growth (locus YDR137W, strain rgp1, hits give low values): 0.983
normalized growth (locus YDR159W, strain sac3, hits give low values): 0.967
normalized growth (locus YDR195W, strain ref2): 0.966
normalized growth (locus YDR297W, strain sur2, hits give low values): 0.981
normalized growth (locus YDR334W, strain swr1, hits give low values): 0.937
normalized growth (locus YDR335W, strain msn5, hits give low values): 0.989
normalized growth (locus YDR392W, strain spt3, hits give low values): 0.992
normalized growth (locus YEL003W, strain gim4, hits give low values): 0.994
normalized growth (locus YEL037C, strain rad23, hits give low values): 0.973
normalized growth (locus YEL061C, strain CIN8 (second series), hits give low values): 0.961
normalized growth (locus YER015W, strain faa2, hits give low values): 0.981
normalized growth (locus YER016W, strain bim1, hits give low values): 1.01
normalized growth (locus YER111C, strain swi4, hits give low values): 0.982
normalized growth (locus YER155C, strain BEM2 (second series), hits give low values): 0.986
normalized growth (locus YFR010W, strain ubp6, hits give low values): 0.95
normalized growth (locus YGL167C, strain pmr1, hits give low values): 0.984
normalized growth (locus YGL173C, strain kem1, hits give low values): 0.977
normalized growth (locus YGL227W, strain vid30, hits give low values): 0.964
normalized growth (locus YGL240W, strain doc1, hits give low values): 0.984
normalized growth (locus YGL253W, strain hxk2, hits give low values): 0.99
normalized growth (locus YHR013C, strain ard1, hits give low values): 0.988
normalized growth (locus YHR027C, strain rpn1, hits give low values): 0.996
normalized growth [9]: 0.954
normalized growth (locus YHR079C, strain IRE1, hits give low values): 0.954
normalized growth (locus YHR142W, strain chs7, hits give low values): 0.986
normalized growth (locus YJL092W, strain hpr5, hits give low values): 0.99
normalized growth (locus YJL095W, strain BCK1 (second series), hits give low values): 0.988
normalized growth (locus YJL095W, strain BCK1, hits give low values): 0.98
normalized growth (locus YJL115W, strain asf1, hits give low values): 0.959
normalized growth (locus YJL129C, strain trk1, hits give low values): 0.97
normalized growth (locus YJL154C, strain vps35, hits give low values): 0.981
normalized growth (locus YJL164C, strain tpk1, hits give low values): 1
normalized growth (locus YJL166W, strain qcr8, hits give low values): 0.976
normalized growth [11]: 0.989
normalized growth (locus YJR066W, strain TOR1, hits give low values): 0.943
normalized growth (locus YKL160W, strain elf1, hits give low values): 1.01
normalized growth (locus YKR026C, strain gcn3, hits give low values): 0.983
normalized growth (locus YKR091W, strain srl3, hits give low values): 0.986
normalized growth (locus YLL001W, strain dnm1, hits give low values): 0.985
normalized growth (locus YLL026W, hits give low values): 0.993
normalized growth (locus YLL041C, strain sdh2, hits give low values): 1.01
normalized growth (locus YLR027C, strain aat2, hits give low values): 1.01
normalized growth (locus YLR113W, strain HOG1, hits give low values): 1.01
normalized growth (locus YLR221C, strain rsa3, hits give low values): 0.999
normalized growth (locus YLR258W, strain gsy2, hits give low values): 0.969
normalized growth (locus YLR262C, strain YPT6 (second series), hits give low values): 0.971
normalized growth (locus YLR320W, strain mms22, hits give low values): 0.965
normalized growth (locus YLR342W, strain FKS1, hits give low values): 0.992
normalized growth (locus YLR357W, strain rsc2, hits give low values): 0.991
normalized growth (locus YLR370C, strain arc18, hits give low values): 0.984
normalized growth (locus YLR384C, strain iki3, hits give low values): 0.973
normalized growth (locus YML120C, strain ndi1, hits give low values): 1.01
normalized growth (locus YMR058W, strain fet3, hits give low values): 0.982
normalized growth (locus YMR125W, strain sto1, hits give low values): 0.958
normalized growth (locus YMR129W, hits give low values): 0.992
normalized growth (locus YMR205C, strain PFK2, hits give low values): 0.989
normalized growth (locus YMR231W, strain pep5, hits give low values): 0.983
normalized growth (locus YNL071W, strain lat1, hits give low values): 0.958
normalized growth (locus YNL183C, strain NPR1, hits give low values): 0.952
normalized growth (locus YNL209W, strain ssb2, hits give low values): 0.984
normalized growth (locus YNL248C, strain rpa49, hits give low values): 0.98
normalized growth (locus YNL322C, strain KRE1 (second series), hits give low values): 1.01
normalized growth (locus YNR049C, strain mso1, hits give low values): 0.993
normalized growth (locus YOR001W, strain rrp6, hits give low values): 0.944
normalized growth (locus YOR070C, strain gyp1, hits give low values): 0.992
normalized growth (locus YOR080W, strain dia2, hits give low values): 1
normalized growth (locus YOR083W, strain WHI5, hits give low values): 1.02
normalized growth (locus YOR106W, strain vam3, hits give low values): 0.977
normalized growth (locus YOR231W, strain MKK1, hits give low values): 0.977
normalized growth (locus YOR265W, strain rbl2, hits give low values): 0.979
normalized growth (locus YOR270C, strain vph1, hits give low values): 0.95
normalized growth (locus YOR290C, strain snf2, hits give low values): 1.03
normalized growth (locus YPL051W, strain arl3, hits give low values): 1.01
normalized growth (locus YPL078C, strain atp4, hits give low values): 1
normalized growth (locus YPL106C, strain sse1, hits give low values): 0.975
normalized growth (locus YPL240C, strain hsp82, hits give low values): 0.996
normalized growth (locus YPL256C, strain CLN2, hits give low values): 0.969
